Test results: PubChem BioAssay (Tox21)
Records with an inconclusive call do not appear. Entries that show only a call come without a potency. Active and inactive are the calls of the source. The call rests on the fitted dose curve; in most records, active means well fitted cell-killing curve with a large enough effect in the repeat runs; inconclusive means weak or mixed curves, or effect the other way; inactive means flat fitted curve, though single readings scatter.

experiment: Caspase-3/7 induction in HepG2 cells by small molecules, qHTS cell viability counter screen (AID 1346981); conditions: CellTiter-Fluor fluorescence, 17 h; series mostly up to 92.4 µM; further: nearly all actives have a fitted effect of over 30% in size
Description: U.S. Tox21 Program National Center for Advancing Translational Sciences [NCATS] NIH Chemical Genomics Center [NCGC] U.S. Environmental Protection Agency [EPA] National Institutes of Environmental Health Sciences [NIEHS] National Toxicology Program [NTP] U.S. Food and Drug Administration [FDA] Tox21 Assay Overview: Apoptosis is a process of programmed cell death and plays a central role in the development of multicellular organisms. It is a highly regulated process and induces cell death by activating caspases, which are the members of cysteine aspartic acid-specific protease (caspase) family. Caspases involved in apoptosis are classified by their mechanism of action as initiator caspases (caspase-2, -8, -9 and -10) and executioner caspases (caspase-3, -6, and -7). Inhibition of apoptosis results in number of cancers, autoimmune diseases, inflammatory diseases and viral infection. To identify small molecule compounds that induce apoptosis, a homogeneous, luminescent Caspase-Glo 3/7 assay was used. Wild type HepG2 cells were used to screen Tox21 libraries for identifying caspase-3/7 activity inducers. Also cytotoxicity of the compounds was tested in parallel by measuring the cell viability using CellTiter-Fluor assay system in the same wells.
Tox21 Assay Protocol Summary: HepG2 cells were dispensed at 2,000 per well in 5uL of culture medium into white solid bottom 1536-well plates (Corning Life Sciences, Corning, NY) using a Multidrop Combi (Thermo Scientific, Waltham, MA) dispenser. The assay plates were incubated at 37 C and 5% CO2 for 5hr, and then 23nL of compounds dissolved in DMSO and positive control were transferred using a Pintool station ([…], San Diego, CA). The assay plates were incubated at 37C and 5% CO2 for 17hr. For cytotoxicity read, after 16hr incubation at 37C, 1uL CellTiter-Fluor reagent (Promega Corporation, Madison, WI) was added to each well of the assay plates using Flying Reagent Dispenser (FRD, Aurora Discovery, San Diego, CA). After 1hr incubation at 37C and 5% CO2, the fluorescence signal was quantified using a ViewLux plate reader (PerkinElmer, Shelton, CT).
Potency means the concentration at half of the fitted maximal effect.

Row | SMILES | Potency | activity change, negative = cytotoxicity
1 | CCN(CC)CC(=O)Nc1c(C)cccc1C(=O)OC | inactive | 
2 | CC1=C2[C@@H]([C@H](C)CC[C@H]2/C=C(\C)C(=O)O)[C@H](O)C1 | inactive | 
3 | Nc1ccc(S(=O)(=O)NCc2ccccc2)cc1 | inactive | 
4 | Cc1c[nH]c2ccccc12 | inactive | 
5 | C[C@@H]1[C@H](O)[C@@H](C)/C=C/C=C\C=C\C=C\C=C\C=C\C=C\[C@H](O[C@@H]2O[C@H](C)[C@@H](O)[C@H](N)[C@@H]2O)C[C@@H]2O[C@](O)(C[C@@H](O)C[C@@H](O)[C@H](O)CC[C@@H](O)C[C@@H](O)CC(=O)O[C@H]1C)C[C@H](O)[C@H]2C(=O)O (stereo in doubt) | 48.6 µM (active) | 
6 | O=C1OC(=O)c2c(Br)c(Br)c(Br)c(Br)c21 | inactive | 
7 | CCCCC[C@H](O)/C=C/[C@H]1[C@H](O)CC(=O)[C@@H]1C/C=C\CCCC(=O)O | inactive | 
8 | CC(C)C(O)C(C)(C)CO (stereo not given) | inactive | 
9 | O=C(CCS)OCC(COC(=O)CCS)(COC(=O)CCS)COC(=O)CCS | inactive | 
10 | O=C(O)/C=C/c1ccc(O)c(O)c1 | inactive | 
11 | BrC(Br)C(Br)Br | inactive | 
12 | O=C(O)c1ccc(O)cc1O | inactive | 
13 | CO[C@@H]1[C@@H](OC)[C@H](C)[C@@](O)(CC(=O)O)O[C@H]1[C@H](C)[C@H]1O[C@@]2(CC[C@@](C)([C@H]3CC[C@@](C)([C@@H]4O[C@@H]([C@H]5O[C@](C)(O)[C@H](C)C[C@@H]5C)C[C@@H]4OC4C[C@H](OC)[C@@H](OC)[C@H](C)O4)O3)O2)C[C@H](O)[C@H]1C (stereo not given in full) | 3.76 µM (active) | 
14 | CCCCCCCCCCCCCCN(C)C |  | -7.71% [at 19 µM] (inactive)
15 | Cc1cccc2sc(N)nc12 | inactive | 
16 | O=C(O)c1cccc(Oc2ccccc2)c1 | inactive | 
17 | CCCCCCCCCCCC(=O)OCC(O)CO (stereo not given) | inactive | 
18 | CCOC(=O)c1ccc(NC(=O)CN2CCCCC2)cc1 | inactive | 
19 | CC(C)Cc1ccc(CC(=O)O)cc1 | inactive | 
20 | CCCCCCC(CO)CCCC (stereo not given) | inactive | 

Row | SMILES | Potency | activity change, negative = cytotoxicity
21 | C=CC(=O)NC(C)C | inactive | 
22 | Cc1ccc2c(c1)CCCN2 | inactive | 
23 | CC1=CC[C@@]23C[C@@H]1C(C)(C)[C@@H]2CC[C@H]3C | inactive | 
24 | CC(O)Cn1cnc2c1c(=O)n(C)c(=O)n2C (stereo not given) | inactive | 
25 | O=C1NC(=O)c2cccc3cccc1c23 | inactive | 
26 | O=c1[nH]c2cc(C(F)(F)F)c(N3CCOCC3)cc2n(CP(=O)(O)O)c1=O | inactive | 
27 | CCCCC(CC)COS(=O)(=O)O (stereo not given) | inactive | 
28 | Nc1nc2ccc(OC(F)(F)F)cc2s1 | inactive | 
29 | C[C@H](CS)C(=O)N1CCC[C@H]1C(=O)O | inactive | 
30 | Cc1cc(CCCOc2c(C)cc(-c3noc(C(F)(F)F)n3)cc2C)on1 | inactive | 
31 | COc1cc(NCc2ccc3nc(N)nc(N)c3c2C)cc(OC)c1OC | 26.6 µM (active) | 
32 | CC1C(C)(C)C2=C(C(=O)CCC2)C1(C)C (stereo not given) | inactive | 
33 | Nc1ccc(NC(=O)c2ccc(N)cc2)cc1 | inactive | 
34 | O=C(NS(=O)(=O)/C=C/c1ccccc1)c1ccc(F)cc1Cl | inactive | 
35 | CNc1c2c(nn1C)CCCC2 | inactive | 
36 | Cc1cccc(C)c1NC(=O)c1cc(S(N)(=O)=O)c(Cl)cc1O | inactive | 
37 | CN=C(N)NC(=O)Nc1c(C)cccc1C | inactive | 
38 | COc1cc(NS(=O)(=O)c2ccc(N)cc2)nc(C)n1 | inactive | 
39 | COC(=O)c1sccc1S(N)(=O)=O | inactive | 
40 | Nc1cccc2c(N)cccc12 | 61.1 µM (active) | 
